Screens from PubChem BioAssay.
Rows were chosen to be rich in hits. Some 3.4% of all compounds tested hit in one or more screens of this group.
NPSR antag = antagonists of human neuropeptide S receptor cAMP signaling | Potency, µM (doses to about 38.3 µM), for the others: at the top dose activity change, negative = inhibition, usual class: inhibitors | Q6W5P4 | 220,000 compounds, 1% hits | AID 1461 | CHO-NPSR cells, cAMP TR-FRET, antagonist mode; note: potency is the fitted concentration of half-maximal effect; % is set by controls: 0 for no effect and ±100 for the full control effect; nearly all actives have a fitted effect of over 50% in size
Target sequence (Q6W5P4 whole entry, looked up): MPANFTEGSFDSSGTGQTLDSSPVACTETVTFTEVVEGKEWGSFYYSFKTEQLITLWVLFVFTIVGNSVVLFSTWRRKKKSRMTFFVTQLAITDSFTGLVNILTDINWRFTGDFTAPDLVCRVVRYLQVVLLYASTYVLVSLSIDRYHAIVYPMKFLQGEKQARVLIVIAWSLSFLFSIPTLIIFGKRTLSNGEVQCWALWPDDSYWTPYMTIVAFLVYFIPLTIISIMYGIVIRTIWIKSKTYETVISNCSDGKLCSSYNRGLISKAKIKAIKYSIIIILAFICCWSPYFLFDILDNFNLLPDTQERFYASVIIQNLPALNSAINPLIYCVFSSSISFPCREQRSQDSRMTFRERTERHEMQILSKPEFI
PNC inhibitor = blocks assembly of the perinucleolar compartment; PC3M PTB-GFP, PNC prevalence imaging, 16 h; stronger effect = lower value; activity change (PNC), negative = inhibition, % at 10 µM; 140,000 compounds, 3.1% hits;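 active = readout at or below -70, meaning at least 70% loss of cells showing the perinucleolar compartment, a nuclear body marking cancer cells; inconclusive = readout between -30 and a set limit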;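 note: plate controls were DMSO wells for no effect and camptothecin positive control wells for full effect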
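Compounds are pinned in duplicate onto adhered PC3M cells stably expressing GFP-tagged PTB and incubated 16 h at 37 C. Cells are then fixed, nuclei stained with Hoechst, and PNC-positive cells counted.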
HTT cytoprotect = protects HTT-Q103 PC12 cells, measured by ATP. AID 1471. PC12 HTT-Q103 induced, cytoprotection, ATP luminescence, 40 h. Potency, µM (titrated, usually from 56.4 µM), for inactives: cytoprotection (ATP increase), actives largely listed as activators. 230,000 compounds, 0.14% hits; note: potency is the fitted concentration of half-maximal effect; % of control where 0% means no effect; nearly all actives have a fitted effect of over 45% in size
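Readout: ATPlite luminescence (ATP level). Model: stable PC12, inducible Htt exon1 Q103-GFP. Inducer: tebufenozide, 100 nM final. Compounds: dose series. No G418 in medium.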
IMPase Li cell = IMPase inhibition in cells with lithium potentiation; CHO-M1 cells, IP1 TR-FRET (IP-One), carbachol + lithium; Potency, µM (titrated, usually from 59.4 µM), inactives show at the highest dose activity, negative = IMPase inhibition, usual class: inhibitors; 210,000 compounds, 0.35% hits;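 note: IP1 builds up when IMPase is blocked and the TR-FRET signal falls; potency is the fitted concentration of half-maximal effect; plate controls were basal vehicle for no effect and high inhibitor control for full effect; nearly all actives have a fitted effect of over 50% in size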
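CHO cells stably expressing M1 receptor (2000/well) were cultured 16–30 h, then exposed to compounds with a small lithium addition for 30 min at 37C. IP1 was measured by TR-FRET competition; AC50 from Hill fits.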
HTT aggregate = inhibitors of mutant huntingtin aggregate formation in PC12 cells; PC12 HttQ103-GFP aggregates, Acumen cytometry, 40 h; Potency, µM (series often up to 46.1 µM), for inactives: at the top dose activity change, negative = inhibition, usual class: inhibitors; 220,000 compounds, 1.1% hits; AID 1688; note: potency is the fitted concentration of half-maximal effect; % is set by controls: 0 for no effect and ±100 for the full control effect; nearly all actives have a fitted effect of over 60% in size
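Quantitative HTS on tebufenozide-induced (100 nM) PC12 cells stably expressing polyQ103 Huntingtin exon 1–GFP. Reduction of bright GFP aggregates, detected by laser scanning cytometry after lysis, identified actives across the titration.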
IMPase inh = cell-permeable inhibitors of inositol monophosphatase (IMPase). P97697. CHO-M1 cells, IP1 accumulation, HTRF TR-FRET ratio. inhibition (IP1 accumulation), % at 46.1 µM. 120,000 tested, under 10 active. AID 901; active = well fitted curve in the direction sought with a large enough effect in the signal ratio, not every such curve was filed as active; inconclusive = small, poorly fitted or top-dose-only effect, or a change in a side signal; inactive = no such curve, though single readings can be large or run the other way; the % refers to the signal ratio;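 note: cells stimulated with carbachol in lithium chloride buffer; plate controls were DMSO basal wells for no effect and reference inhibitor wells for full effect; higher means more IMPase inhibition seen as more IP1 and lower FRET ratio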
Target sequence (P97697 whole entry, looked up): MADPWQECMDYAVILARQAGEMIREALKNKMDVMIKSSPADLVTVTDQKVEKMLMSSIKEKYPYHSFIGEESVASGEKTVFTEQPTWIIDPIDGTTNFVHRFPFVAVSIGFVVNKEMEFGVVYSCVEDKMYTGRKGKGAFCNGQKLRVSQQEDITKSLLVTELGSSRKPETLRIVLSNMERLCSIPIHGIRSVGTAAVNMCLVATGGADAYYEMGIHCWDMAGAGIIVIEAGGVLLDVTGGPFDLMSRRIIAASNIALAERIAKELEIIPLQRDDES
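Seeded CHO-M1 cells were dosed with compound at up to 46 uM, stimulated with carbachol for 30 min, then lysed in IP-One detection reagents. Higher IP1 lowers the TR-FRET signal.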
* hit, by the source's call; ? = inconclusive; · = no result shown; [ ] = dose if it differs, or a comment. Unless noted, calls come from the whole dose curve; as a rule, active = well fitted curve in the direction sought with a large enough effect; inconclusive = small, poorly fitted or top-dose-only effect, or another doubt; inactive = no such curve, though single readings can be large; an effect the other way counts as inactive or inconclusive.

SMILES	NPSR antag	PNC inhibitor	HTT cytoprotect	IMPase Li cell	HTT aggregate	IMPase inh
CCCCOC(=O)Nc1ccccc1C(=O)N1CCCC1	11%	-113*	-12%	-3%	-6%	·
COC(=O)C1=C(C(=O)OC)[C@@H]2N(Cc3ccccc3)c3ccccc3[C@@]23C[C@@H](C(=O)OC)N(S(=O)(=O)c2ccc(OC)cc2)C3=N1	·	·	-24%[10 µM]	-4%	·	·
Cc1noc(C)c1S(=O)(=O)N1CCN(C(c2ccccc2)c2ccc(Cl)cc2)CC1 (stereo not drawn)	-26%[46.1 µM]	-90*	9%	18%[38.3 µM]	-20%	0
O=C(Nc1nnc(-c2ccccc2F)s1)Nc1ccccc1F	-16%	·	9%[10 µM]	10µM*	11%[9.22 µM]	·
C=CCCC(=O)Nc1nc(C)c(-c2csc(Nc3cc(OC)ccc3OC)n2)s1	-4%[46.1 µM]	-8	-106%	30%[38.3 µM]	10µM*	8
COc1cccc(-c2nccc(NCc3ccccc3)n2)c1	·	·	-46%	27%	·	·
Cc1cccc(NC(=O)c2oc3c(c2C)C(=O)CC(C)(C)C3)n1	-23%[46.1 µM]	20	-28%[0.074 µM]	29%[38.3 µM]	22µM*	-5
N#Cc1c(SCC(N)=O)nsc1SCc1ccccc1Cl	-14%[46.1 µM]	-4	-4%	19%[38.3 µM]	6%	0
CCN(CC)C(=O)c1cc(Cl)ccc1NC(=O)c1ccco1	12%	·	5%[10 µM]	·	-12%[9.22 µM]	·
N#Cc1c(-c2ccc(Br)cc2)nc2n(c1=O)CCCS2	-23%[46.1 µM]	?	-16%[10 µM]	8.9µM*	-3%	2
CC(C)NC(=O)Cn1cnc2c1c(=O)n(C)c(=O)n2C	-11%[46.1 µM]	34	-4%	8%[38.3 µM]	13%	2
CC1(C)C2CC=C(/C=N/NC(=S)Nc3cccnc3)C1C2 (stereo not drawn)	-51%	·	-13%[10 µM]	10%	-7%	·
CCCC[C@@H]1C[C@H]1[C@@H](NP(=O)(c1ccccc1)c1ccccc1)c1ccccc1OC	·	·	-145%	24%	·	·
CCOc1cc(NC(=S)Nc2ccccc2OC)c(OCC)cc1NC(=O)c1ccccc1C	?	-109*	-29%	2%[38.3 µM]	3%	9
CN(C)c1ccc(C2(O)C(=O)c3ccccc3C2=O)cc1	9%	-22	·	3%	16%	·
CCCc1nc2ccccc2c(=O)n1/N=C/c1ccccc1O	8%[46.1 µM]	?	-14%[0.074 µM]	-7%[38.3 µM]	10µM*	11
CC(C)COC[C@H](CN(Cc1ccccc1)c1ccccc1)N1CCCC1	·	·	8%[17.1 µM]	15%	·	11[20.6 µM]
Cc1cc(C)c2c(N)c(C(=O)c3ccccc3)sc2n1	4%	·	-4%[10 µM]	·	-21%[9.22 µM]	·
CCOC(=O)c1sc2ncn(/N=C/N(C)C)c(=O)c2c1C	-2%[46.1 µM]	-86*	-25%[1.9 µM]	9%[38.3 µM]	3%	-4
O=C(NCCC1=CCCCC1)c1ccc(=O)oc1	-6%[46.1 µM]	16	-21%	-6%[38.3 µM]	2%	-3
CC1=C(C(=O)OC(C)C)C(c2c[nH]c3ccccc23)n2ncnc2N1 (stereo not drawn)	-9%[46.1 µM]	-106*	24%	-2%[38.3 µM]	11%	-3
O=S(Cc1ccc(Br)cc1)Cc1nnc(SCc2c(Cl)cccc2Cl)n1-c1ccccc1 (stereo not drawn)	10µM*	-30	?	38%[38.3 µM]	22µM*	13
O=C1CCC[C@@H]2CC(NCc3ccc(Cl)c(Cl)c3)C[C@@H]3CCN1[C@H]23 (stereo partly drawn)	·	·	-16%	7%	·	·
CCN(CC)c1nc2ccccc2c(N)c1-c1ccccc1	-5%[46.1 µM]	-9	-5%	13%[38.3 µM]	11µM*	15
COc1ccc2c(c1)C(=O)[C@@H](OC(=O)NCc1ccco1)[C@H](c1ccc(OC)c(Br)c1)O2	·	·	-23%	-3%	·	·
SMILES	NPSR antag	PNC inhibitor	HTT cytoprotect	IMPase Li cell	HTT aggregate	IMPase inh
CCOc1cc(/C=N/NC(=O)c2nn(C)cc2Br)ccc1OCc1ccccc1Cl	-44%	-112*	·	2%	?	·
CC1(C)OC2CC(=O)OCC23C1CC(=O)C1(C)C3CC[C@@]2(C)[C@H](c3ccoc3)OC(=O)C3OC312 (stereo partly drawn)	·	·	?	6%	·	·
O=c1c(-c2cccc(F)c2)nc2cncnc2n1Cc1ccccc1Cl	·	·	-26%	12%	·	·
COc1cc(C2C(C(=O)c3ccc(C)o3)=C(O)C(=O)N2c2cc(C)on2)ccc1O (stereo not drawn)	-8%[46.1 µM]	?	-9%	-22%[38.3 µM]	-10%	-4
CNC(=O)/C(C#N)=c1\s/c(=C/C(=O)OC)c(=O)n1-c1ccccc1	4%[46.1 µM]	78	-15%	-7%[38.3 µM]	-8%	0
O=C(N/N=C/c1ccccc1Cl)c1n[nH]c2c1CCCC2	7%	37	-13%[10 µM]	3%	13µM*	·
COC(=O)CS(=O)(=O)c1nnc([C@H](Cc2ccccc2)NC(=O)OC(C)(C)C)o1	7.9µM*	?	8%[10 µM]	58%[38.3 µM]	?	20
CCCCCCCCCCCCCCC[C@H](O)[C@@H](N)CO	·	·	10%	0%	·	·
CCCCC#Cc1ccccc1CC(=O)Nc1ccccc1	-4%	-119*	1%	15%	0%	·
Cc1cc(C2(c3cc(C)c(O)cc3C)OS(=O)(=O)c3ccccc32)c(C)cc1O	·	·	5%	58%	·	·
CCCCCCCCCCCCCCCCC(C(=O)O)C(O)(CC(=O)O)C(=O)O (stereo not drawn)	·	·	-30%	·	-5%	·
CCOC(=O)c1c(C)n(OCc2ccccc2)c2ccc3c(no[n+]3[O-])c12	-28%[46.1 µM]	-80*	15%[1.9 µM]	30%[38.3 µM]	-30%	10
O=C(NCCCn1ccnc1)c1ccc(S(=O)(=O)N2CCCCCC2)cc1	-7%[46.1 µM]	10	-3%	-5%[38.3 µM]	-32%	6
Cc1ccccc1NC(=S)N/N=C/C(C)c1ccccc1 (stereo not drawn)	-43%	·	4.5µM*	14%	-1%	·
COc1ccc(C2=CC(=O)N(Nc3ccccc3)C2=O)cc1	-10%	·	-18%[10 µM]	20%	-32%	·
Cc1ccccc1S(=O)(=O)Cc1ccc(C(=O)N2CC(C)CC(C)C2)o1 (stereo not drawn)	-10%[46.1 µM]	-3	-29%	-5%[38.3 µM]	-4%	2
CC(C)COC(=O)CNc1n[nH]c(=S)[nH]c1=O	?	23	9%	?	18%	?
CCN1C(=O)C(O)(CC(=O)/C=C/C=C/c2ccccc2)c2ccccc21 (stereo not drawn)	-22%[46.1 µM]	28	-23%	12%[38.3 µM]	10%	9
CCc1ccc(S(=O)(=O)Nc2ccc(N3CCN(C)CC3)cc2)cc1	3%	·	24%[10 µM]	·	9%[9.22 µM]	·
CCC(=O)Nc1ccc(F)c(Cl)c1	9%[46.1 µM]	-106*	-9%	21%[38.3 µM]	3%	-4
O=C1C=C(c2ccccc2)C(=O)N1Nc1ccccc1	13µM*	-9	-90%	50%[38.3 µM]	-93%	23
